Results reported in the antibiotic and cytotoxicity screens of Wong et al. (2023).
In all, about 39,000 compounds went through this assay and about 3,300 (8.5%) were called active. Many of the other results were omitted from the sample, so actives are more common in it than they were.

tested on: HepG2; test: cytotoxicity call (relative viability < 0.9); settings: 10 µM

Compound	cytotoxicity call
C[C@@H]1CN([C@H](C)CO)C(=O)c2cc(NC(=O)CCC(F)(F)F)ccc2O[C@@H](C)CCCCO[C@H]1CN(C)C(=O)C1CCCCC1	inactive
C[C@H]1CCCCO[C@@H](CN(C)Cc2ccncc2)[C@@H](C)CN([C@@H](C)CO)C(=O)c2cc(NC(=O)Nc3ccccc3)ccc2O1	inactive
CC(C)NC(=O)Nc1ccc2c(c1)C(=O)N([C@@H](C)CO)C[C@H](C)[C@@H](CN(C)S(=O)(=O)c1ccc(F)cc1)O2	inactive
COc1ccc(S(=O)(=O)N(C)C[C@@H]2Oc3ncc(-c4ccccc4)cc3C(=O)N([C@H](C)CO)C[C@@H]2C)cc1	inactive
O=C1/C(=C/C=C/c2ccco2)CCC/C1=C\C=C\c1ccco1	inactive
C[C@H](CO)N1C[C@H](C)[C@H](CN(C)C(=O)Nc2ccc3c(c2)OCO3)OCc2cnnn2CCCC1=O	inactive
Cc1ccc(S(=O)(=O)N2C[C@H](O)COC[C@H]3O[C@@H](CC(=O)N[C@H]4CCN(Cc5ccccc5)C4)CC[C@@H]32)cc1	inactive
C[C@@H]1CCCCO[C@@H](CN(C)Cc2ccc(Cl)c(Cl)c2)[C@@H](C)CN([C@@H](C)CO)C(=O)c2cc(NS(=O)(=O)c3ccc(F)cc3)ccc2O1	inactive
C=CCC[C@H](Cc1ccc(F)cc1)C(=O)O[C@@H](CNC(=O)[C@H](CC=C)CC(=O)N(CCO)Cc1ccccc1)c1ccccc1	inactive
C[C@H](CO)N1C[C@H](C)[C@H](CN(C)Cc2ccc(Oc3ccccc3)cc2)Oc2ccc(NC(=O)Nc3ccccc3)cc2C1=O	inactive
C[C@H](CO)N1C[C@H](C)[C@H](CN(C)C(=O)NC2CCCCC2)Oc2c(NC(=O)Nc3ccc(C(F)(F)F)cc3)cccc2C1=O	active
COc1ccc(NC(=O)N(C)C[C@H]2Oc3ccc(NC(=O)Nc4cccc5ccccc45)cc3CC(=O)N([C@H](C)CO)C[C@H]2C)cc1	inactive
C[C@@H]1CN([C@H](C)CO)C(=O)c2cc(NC(=O)Nc3cccc4ccccc34)ccc2O[C@@H]1CN(C)Cc1ccc(-c2ccccc2)cc1	active
Cc1ccc(S(=O)(=O)Nc2ccc3c(c2)C(=O)N([C@H](C)CO)C[C@@H](C)[C@H](CN(C)C(=O)Nc2ccc(C(F)(F)F)cc2)OCCCC[C@@H](C)O3)cc1	inactive
C[C@H](CO)N1C[C@H](C)[C@@H](CN(C)C(=O)Cc2ccccc2)OCCCC[C@H](C)Oc2ccc(NC(=O)Cc3ccccc3)cc2C1=O	inactive
O=C(C[C@@H]1CC[C@H]2[C@@H](COC[C@@H](O)CN2C(=O)Nc2ccc(Cl)c(Cl)c2)O1)NCc1ccc(Cl)c(Cl)c1	active
Cc1noc(C)c1NC(=O)Nc1cccc2c1O[C@@H](CN(C)Cc1ccc(-c3ccccc3)cc1)[C@@H](C)CN([C@@H](C)CO)C2=O	inactive
CCOC(=O)N[C@@H]1CC(=O)N(C2CC2)C1	inactive
C[C@@H]1CN([C@@H](C)CO)C(=O)c2cc(NC(=O)Nc3ccc(C(F)(F)F)cc3)ccc2O[C@@H](C)CCCCO[C@@H]1CN(C)S(=O)(=O)c1ccc(F)cc1	inactive
C[C@@H]1CN([C@H](C)CO)C(=O)c2cccc(NC(=O)NC3CCCCC3)c2O[C@@H]1CN(C)C(=O)Nc1ccc(C(F)(F)F)cc1	inactive
C[C@@H]1CN([C@H](C)CO)C(=O)c2cc(C#Cc3cccc(F)c3)cnc2O[C@@H]1CN(C)CC1CCOCC1	inactive
